Results from PubChem BioAssay (NCI).
The panel holds about 79,000 compounds, 15% with a hit somewhere; the sample as a whole holds those more often. Active and inactive are the calls of the source. Cut-off read from the data, not from the text of the source: active = growth inhibition above about 70%; inactive = the rest.

What was measured:
[1] = NCI Yeast Anticancer Drug Screen. Data for the rad50 strain (AID 155);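 note: 0% = growth of vehicle-only cultures of the same strain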; details: S. cerevisiae rad50 strain growth inhibition, hits give high values
Method in brief: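 Compounds were tested on a yeast strain with an engineered DNA damage repair alteration; the reported value is growth inhibition normalised to vehicle treatment.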

[2] = NCI Yeast Anticancer Drug Screen. Data for the mec2-1 strain (AID 157); details: S. cerevisiae mec2-1 strain, hits give high values
Method in brief: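 Mutant yeast (mec2-1) grown with compound; growth inhibition relative to vehicle control reported.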

[3] = NCI Yeast Anticancer Drug Screen. Data for the sgs1 mgt1 strain (AID 161);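 note: 0% = growth of cultures given vehicle only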; details: S. cerevisiae sgs1 mgt1 strain, hits give high values
Method in brief: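 Growth of a repair-deficient yeast mutant was monitored after compound treatment and expressed as inhibition relative to vehicle-treated cultures.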

[4] = NCI Yeast Anticancer Drug Screen. Data for the cln2 rad14 strain (AID 165);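 note: 0% = growth equal to vehicle treated cultures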; details: S. cerevisiae cln2 rad14 strain, hits give high values
Method in brief: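 Readout is yeast growth inhibition versus vehicle-treated controls, using a strain with cln2 and rad14 alterations exposed to compound.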

[5] = NCI Yeast Anticancer Drug Screen. Data for the bub3 strain (AID 167); details: S. cerevisiae bub3 mutant strain, hits give high values
Method in brief: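 Growth of a checkpoint-deficient yeast mutant is measured after compound exposure. Values represent inhibition relative to vehicle.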

[6] = NCI Yeast Anticancer Drug Screen. Data for the mlh1 rad18 strain (AID 175); details: S. cerevisiae mlh1 rad18 strain growth inhibition, hits give high values
Method in brief: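 Genetically defined yeast (DNA repair-deficient) exposed to compounds; growth inhibition determined relative to vehicle.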

[7] = at 5.0 µM (retest, dose inferred, filed as 0.5)
[8] = at 50.0 µM (retest, dose inferred, filed as 5.0)

Measured: growth inhibition

O=C1OC(=O)c2cccc3cccc1c23
active: [1]; [8] 99% | [1]; at 50.0 µM 98.8% | [2]; [8] 99% | [2]; at 50.0 µM 99.1% | [3]; [8] 99% | [3]; at 50.0 µM 98.5% | [4]; [8] 99% | [4]; at 50.0 µM 98.5% | [5]; [8] 99% | [5]; at 50.0 µM 99.5% | [6]; [8] 99% | [6]; at 50.0 µM 98.4%
inactive: [1]; [7] 51% | [2]; [7] 35% | [3]; [7] 19% | [4]; [7] 23% | [5]; [7] 58% | [6]; [7] 57%

O=C(Nc1ccc2c(c1)Cc1cc([N+](=O)[O-])c(F)cc1-2)C(F)(F)F
inactive: [1]; [7] 13% | [1]; [8] 4% | [1]; at 50.0 µM 5.25% | [2]; [7] 1% | [2]; [8] 2% | [2]; at 50.0 µM 49.2% | [3]; [7] 3% | [3]; [8] -20% | [3]; at 50.0 µM 6.55% | [4]; [7] 0% | [4]; [8] 7% | [4]; at 50.0 µM -2.1% | [5]; [7] -3% | [5]; [8] 0% | [5]; at 50.0 µM -4.35% | [6]; [7] 3% | [6]; [8] 3% | [6]; at 50.0 µM 28.5%

CCOC(=O)C1CC(C(=O)OCC)C(=O)C1=O (stereo not given)
inactive: [1]; [7] 45% | [2]; [7] 27% | [3]; [7] 54% | [3]; at 50.0 µM 43.6% | [4]; [7] 28% | [4]; at 50.0 µM 34.2% | [5]; [7] 44% | [6]; [7] 37% | [6]; at 50.0 µM 47.9%
active: [1]; [8] 96% | [1]; at 50.0 µM 96.3% | [2]; [8] 95% | [2]; at 50.0 µM 91% | [3]; [8] 96% | [4]; [8] 97% | [5]; [8] 97% | [5]; at 50.0 µM 94% | [6]; [8] 98%

C=C1C(=O)O[C@@H]2C[C@@]3(C)CCC[C@H](C)C3=C[C@H]12 (tested in a mixture with another compound)
active: [1]; [8] 96% | [1]; at 50.0 µM 91.8% | [2]; [8] 97% | [2]; at 50.0 µM 93% | [3]; [8] 97% | [3]; at 50.0 µM 92.3% | [4]; [8] 91% | [4]; at 50.0 µM 90% | [5]; [8] 98% | [5]; at 50.0 µM 91.2% | [6]; [8] 98% | [6]; at 50.0 µM 91.5%
inactive: [1]; [7] 9% | [2]; [7] 14% | [3]; [7] 4% | [4]; [7] 30% | [5]; [7] 13% | [6]; [7] 19%

O=C(NNc1ccccc1)c1ccccc1Cl
active: [1]; [8] 93% | [1]; at 50.0 µM 97.5% | [2]; [8] 89% | [2]; at 50.0 µM 92% | [3]; [8] 91% | [3]; at 50.0 µM 96% | [4]; [8] 89% | [4]; at 50.0 µM 93% | [5]; [8] 95% | [5]; at 50.0 µM 95.7% | [6]; [8] 97% | [6]; at 50.0 µM 95.6%
inactive: [1]; [7] -3% | [2]; [7] 9% | [3]; [7] 15% | [4]; [7] -9% | [5]; [7] -14% | [6]; [7] 13%

O=C(C[n+]1cccc2ccccc21)c1ccc(-c2ccc(C(=O)C[n+]3cccc4ccccc43)cc2)cc1
inactive: [1]; [7] 3% | [1]; [8] 32% | [1]; at 50.0 µM 62.2% | [2]; [7] 50% | [2]; [8] 23% | [2]; at 50.0 µM 50% | [3]; [7] 2% | [3]; [8] 36% | [3]; at 50.0 µM 46.5% | [4]; [7] 2% | [4]; [8] 24% | [4]; at 50.0 µM 31.9% | [5]; [7] 1% | [5]; [8] 44% | [5]; at 50.0 µM 45.6% | [6]; [7] 4% | [6]; [8] 53%
active: [6]; at 50.0 µM 86.3%

CCOC(=O)N1CCN(CCCCCCOc2c(Cl)cc(Cl)cc2Cl)CC1
inactive: [1]; [7] 45% | [2]; [7] 41% | [4]; [7] 58% | [5]; [7] 64% | [6]; [7] 49%
active: [1]; [8] 98% | [1]; at 50.0 µM 98.7% | [2]; [8] 99% | [2]; at 50.0 µM 96.1% | [3]; [7] 71% | [3]; [8] 99% | [3]; at 50.0 µM 92% | [4]; [8] 98% | [4]; at 50.0 µM 98.4% | [5]; [8] 98% | [5]; at 50.0 µM 97.2% | [6]; [8] 99% | [6]; at 50.0 µM 98.2%

CCN(CC)CCCNc1ccc([N+](=O)[O-])c2nc3ccc(OC)cc3c(N)c12
active: [3]; at 50.0 µM 79.2% | [6]; [8] 74%
inactive: [1]; [7] -13% | [1]; [8] 62% | [1]; at 50.0 µM 44.2% | [2]; [7] -20% | [2]; [8] 27% | [2]; at 50.0 µM -5.3% | [3]; [7] -7% | [3]; [8] 44% | [4]; [7] 2% | [4]; [8] 31% | [4]; at 50.0 µM 19.6% | [5]; [7] -11% | [5]; [8] 54% | [5]; at 50.0 µM 13.6% | [6]; [7] -39% | [6]; at 50.0 µM 62%

CC/C(C)=N/OC(=O)Nc1ccccc1
inactive: [1]; [7] 5% | [1]; [8] 0% | [1]; at 50.0 µM 39.1% | [2]; [7] -22% | [2]; [8] 5% | [2]; at 50.0 µM 17.2% | [3]; [7] 2% | [3]; [8] 20% | [3]; at 50.0 µM 64.7% | [4]; [7] 5% | [4]; [8] 8% | [4]; at 50.0 µM 11.2% | [5]; [7] -74% | [5]; [8] 2% | [5]; at 50.0 µM 0.05% | [6]; [7] 1% | [6]; [8] 14% | [6]; at 50.0 µM 34%

C1CCC2[N-]CC3CCCCC3[N-]CC3CCCCC3[N-]CC3CCCCC3[N-]CC2C1.[Cl][Fe]([Cl])([Cl])[Cl].[Fe+6] (stereo not given)
active: [1]; [8] 97% | [1]; at 50.0 µM 96.3% | [2]; [8] 98% | [2]; at 50.0 µM 98.5% | [3]; [8] 98% | [3]; at 50.0 µM 98.5% | [4]; [8] 96% | [4]; at 50.0 µM 96.8% | [5]; [8] 97% | [5]; at 50.0 µM 97.5% | [6]; [8] 98% | [6]; at 50.0 µM 97.7%
inactive: [1]; [7] 41% | [2]; [7] 10% | [3]; [7] 25% | [4]; [7] 0% | [5]; [7] -3% | [6]; [7] 26%
